Data from the supplement of paper PMC13380429.

Tested on: Vero E6 infected with SARS-CoV-2
Experiment: morphology score (similarity to uninfected cells); higher = more like uninfected cells
Conditions: 24 h

Row | SMILES | morphology score
1 | O=P(O)(O)C(O)(Cn1ccnc1)P(=O)(O)O [zoledronic-acid] (10 µM) | 0.0372
2 | CO[C@H]1/C=C/O[C@@]2(C)Oc3c(C)c(O)c4c(O)c(cc(O)c4c3C2=O)NC(=O)/C(C)=C\C=C\[C@H](C)[C@H](O)[C@@H](C)[C@@H](O)[C@@H](C)[C@H](OC(C)=O)[C@@H]1C [rifamycin-sv] (10 µM) | 0.117
3 | O=C(O)c1ccccc1NCCc1ccccc1 [tromaril] (10 µM) | -0.0774
4 | O=C[C@H](F)[C@@H](O)[C@@H](O)[C@H](O)CO [2-fluoro-2-deoxy-D-galactose] (10 µM) | 0.127
5 | Cc1cn(C[C@H](N)C(=O)O)c(=O)n(Cc2ccsc2C(=O)O)c1=O (10 µM) | -0.0699
6 | O=C(O)CCc1ccc(NCc2cccc(Oc3ccccc3)c2)cc1 (10 µM) | -0.132
7 | C1N2CN3CN1CN(C2)C3 [methenamine] (10 µM) | 0.11
8 | CC(C)(OCc1nn(Cc2ccccc2)c2ccccc12)C(=O)O [bindarit] (10 µM) | 0.132
9 | OC[C@H]1O[C@@H](n2cnc3c(NC4CCCC4)ncnc32)[C@H](O)[C@@H]1O [N6-cyclopentyladenosine] (10 µM) | -0.0139
10 | O=C(NCCCCN1CCN(c2cccc(Cl)c2Cl)CC1)c1ccc2c(c1)Cc1ccccc1-2 (10 µM) | -0.00329
11 | CC(C)(C)NCC(O)c1cc(O)cc(O)c1 (stereo not given) (10 µM) | 0.0272
12 | CCOc1ccc(Nc2nc(-c3c(C)nc4ccccn34)cs2)cc1 (0.833333 µM) | -0.00134
13 | C[C@@H](c1nc(-c2ccc(C#N)cc2)cs1)[C@](O)(Cn1cncn1)c1cc(F)ccc1F [isavuconazole] (10 µM) | -0.116
14 | NC(=O)[C@@H](CCC(F)(F)F)N(Cc1ccc(-c2ncon2)cc1F)S(=O)(=O)c1ccc(Cl)cc1 [avagacestat] (10 µM) | 0.0806
15 | OCc1cc(C(O)CNCCCCCCOCCCCc2ccccc2)ccc1O (stereo not given) [salmeterol] (10 µM) | 0.465
16 | CNc1nc(-c2ccc3c(N)n[nH]c3c2)cc(N2C[C@@H](C(=O)NC3CCCCC3)CC[C@H]2C)n1 (0.833333 µM) | 0.0384
17 | CCOC(=O)[C@@H](N)Cc1ccc(-c2cc(O[C@H](c3ccc(Cl)cc3-n3ccc(C)n3)C(F)(F)F)nc(N)n2)cc1 [telotristat-ethyl] (10 µM) | 0.343
18 | COc1ccc(-c2coc3cc(O)ccc3c2=O)cc1 [formononetin] (10 µM) | 0.158
19 | COc1ccc(COc2cc3oc(=O)c4cc(C(C)O)ccc4c3cc2OC)cc1 (stereo not given) [palomid-529] (10 µM) | 0.0689
20 | C[C@@H]1CC[C@H]2C(C)(C)[C@H]3C[C@@]12CC[C@@]3(C)O [cedrol] (10 µM) | 0.0579

Row | SMILES | morphology score
21 | CCOC(=O)[C@H](CCc1ccccc1)N[C@@H](C)C(=O)N1[C@H](C(=O)O)C[C@H]2CCCC[C@@H]21 [trandolapril] (10 µM) | 0.00679
22 | CN(C)C/C=C(/c1ccc(Br)cc1)c1cccnc1 [zimelidine] (10 µM) | 0.166
23 | CC(C)[C@](O)(c1ccc2cc(OC(F)F)c(OC(F)F)cc2c1)c1c[nH]nn1 (10 µM) | 0.165
24 | CN1CCc2c(c3ccccc3n2Cc2ccccc2)C1 [mebhydrolin] (10 µM) | 0.242
25 | O=C(Nc1cc(Oc2cc(F)c(NC(=O)C3(C(=O)Nc4ccc(F)cc4)CC3)cc2F)ccn1)C1CC1 [altiratinib] (10 µM) | 0.122
26 | O=C(Nc1cccnc1)N1CCC(Cc2cccc(Oc3ccc(C(F)(F)F)cn3)c2)CC1 (0.833333 µM) | 0.191
27 | CC1(c2ccccc2)OC(C(=O)O)=CC1=O (stereo not given) [acifran] (10 µM) | 0.119
28 | Cc1[nH]nc(C(F)(F)F)c1Cc1sc2c(c1C(=O)N1C[C@](C)(O)CO1)c(=O)n(C)c(=O)n2C(C)C (10 µM) | 0.0405
29 | COc1ccc(C(=O)N2CCCc3cc(C4=NNC(=O)SC4C)ccc32)cc1OC (stereo not given) (0.833333 µM) | -0.177
30 | NS(=O)(=O)Nc1ncnc(OCCOc2ncc(Br)cn2)c1-c1ccc(Br)cc1 (10 µM) | 0.0685
31 | CC(C)N1CCN(c2ccc(OCC3COC(Cn4cncn4)(c4ccc(Cl)cc4Cl)O3)cc2)CC1 (stereo not given) [terconazole] (0.833333 µM) | -0.0821
32 | C[C@H]1C[C@@H]2[C@H]([C@@H](O)C[C@@]3(C)[C@H]2CC[C@]3(O)C(=O)COC(=O)CCC(=O)O)[C@@]2(C)C=CC(=O)C=C12 [methylprednisolone-sodium-succinate] (10 µM) | -0.0168
33 | O=[N+]([O-])c1ccccc1S(=O)(=O)NCC1CCC(CNC[C@H]2CCc3ccccc3C2)CC1 (stereo not given in full) (0.833333 µM) | -0.0186
34 | CCc1c(-c2ccccc2)c(-c2ccccc2)nn1-c1ccccc1-c1cccc(OCC(=O)O)c1 (10 µM) | 0.0748
35 | O=c1ncccn1[C@@H]1O[C@H](CO)[C@@H](O)[C@H]1O [zebularine] (10 µM) | 0.0754
36 | CC(C)C[C@@H](N)C1(c2ccc(Cl)cc2)CCC1 (10 µM) | -0.0886
37 | NC(=O)C[S+]([O-])C(c1ccccc1)c1ccccc1 (stereo not given) (10 µM) | 0.113
38 | CC(=O)CC/C=C(\C)CC/C=C(\C)CC/C=C(\C)CCC=C(C)C [teprenone] (10 µM) | 0.0677
39 | O=c1[nH]cnc2nc[nH]c12 [hypoxanthine] (10 µM) | 0.0617
40 | OCC(O)CN1CCN(c2ccccc2)CC1 (stereo not given) [dropropizine] (10 µM) | 0.106
